The experiment has as its target AMP-activated protein kinase, AMPK (Homo sapiens) (UniProt P54646+O43741+P54619+Q9UGJ0+Q9Y478+Q13131+Q9UGI9). Description: AMP-dependent Kinase enzyme assay. An in vitro enzyme assay that detects ADP turnover that is directly proportional to AMPK activity. This uses naive AMPK that is activated during the assay with MK-8722. The format is functional. Set-up: scale not given: direction of the effect not stated beside the values. The note with it: 30 µM.
For `CN(Cc1cscn1)Cc1cc2c(cc1Br)OCO2`, the Percent Effect was -7.36%. In the case of `Cc1ncsc1CCN(C)Cc1ccc(Br)o1` it was -1.27%; in that of `CN(Cc1cc(Br)c2c(c1)OCO2)Cc1cscn1`, -9.1%; in that of `COc1ccccc1OCCc1nnc(NC(=O)C2CC23CCC3)s1` (stereo not given), 8.73%. In the case of `CCn1nc(C)c(C(C)Nc2cc(C3CCNCC3)nc(C)n2)c1C` (stereo not given) it was 0.304%; in that of `Cc1ccc(N2CCCN(C(=O)CCCn3ccnc3C)CC2)nn1`, -0.453%. In the case of `CN(C)c1ncccc1CNC(=O)NCC(c1cccs1)N(C)C` (stereo not given) it was -9.48%; in that of `COc1ncc(NCc2cccc(C#N)c2)cc1C(N)=O`, 8.6%. Take `CN(C(=O)c1ccccn1)c1nnc(C2CCOC2)s1` (stereo not given): the Percent Effect came to 9.22%. In the case of `CCc1nc(N)nc(NCCC(=O)NC2CCCCC2)c1C` it was 0.541%; in that of `Oc1ccc(N2CCC(Cc3ccccc3)CC2)nn1`, 9.16%; in that of `Cc1cncnc1C1CCN(C(=O)C2(C)CCCCN2C)CC1` (stereo not given), 17%.

Take `O=S(=O)(NCCCn1cccn1)c1ccc2c(c1)CCC2`: the Percent Effect came to 12.2%.

As for `OCC1(CCOc2ccccc2)CCN(c2ccc(Cl)cn2)CC1`, the Percent Effect was -2.64%. In the case of `COC(=O)CC1CCCCN1CC(=O)Nc1cc(F)ccc1F` (stereo not given) it was 7.24%; in that of `Cc1nc(C(C)C)sc1C(C)N(C)C(=O)c1ccc(=O)n(C)n1` (stereo not given), -6.04%. Consider `Cc1cc(C(=O)NCCN2CCCCCC2)nn1C(C)(C)C`, for which the Percent Effect was 4.2%.

On to `CC(CNC(=O)c1cnc[nH]1)Oc1ccccc1Br` (stereo not given), for which the Percent Effect worked out at 10.3%.

In the case of `NC(=O)NC1CCN(Cc2ccccc2OCC(F)(F)F)CC1`, the Percent Effect was -5.97%. In the case of `O=c1cc(N2CCNCC2)cnn1Cc1noc(C2CCCC2)n1` it was -1.96%; in that of `Cc1ccc(OCC2CCCN(C(=O)c3csc(CN(C)C)n3)C2)cc1` (stereo not given), 14.7%; in that of `Cc1cc(C)c(-n2cccn2)c(CN2CCOCC(CN(C)C)C2)c1` (stereo not given), -0.542%. Regarding `CCc1cc(=O)[nH]c(-c2ccc(NCCC(C)O)nc2)n1` (stereo not given), the Percent Effect was -6.17%. In the case of `Cc1ccc(-c2nc(C(=O)N(C)CC(=O)N(C)C)cs2)c(C)c1` it was -3.64%. In the case of `COc1cccc(F)c1CN1CCC(c2nc(C)cc(C)n2)C1` (stereo not given) it was 1.72%.

As to `Cc1ccccc1CCC1CCCN(C(=O)Cc2cc(=O)[nH]c(N)n2)C1` (stereo not given), the Percent Effect was -3.84%.

Take `COc1ccc2nc(CNC(=O)C3CC4(CCNCC4)CN3C)[nH]c2c1` (stereo not given): the Percent Effect was -3.99%. In the case of `O=C(CCCn1ccnc1)NC1CCCN(c2ccccc2Cl)C1` (stereo not given) it was 6.12%. In the case of `CCn1cnnc1CNC(=O)N1CCOC(c2ccc(F)cc2)C1` (stereo not given), the Percent Effect was -5.45%.

Consider `CCn1ncnc1C1CC(=O)NCc2nc(N)sc21` (stereo not given), for which the Percent Effect is -18.1%.

As for `Cc1ccc2c(c1)cc(CN1CC[C@](C)(O)[C@H](C)C1)n2C`, the Percent Effect turned out to be 9.89%. For the molecule `Cc1cc(NCCNc2cccnc2)nc(-c2ccccc2O)n1`, the Percent Effect was 19.9%. In the case of `N#Cc1c(C2CC2)cc(-c2ccc(F)c(F)c2)nc1N` it was 10.4%.

For the molecule `Cc1n[nH]c(C)c1CCN(C)c1ccc(-c2nc(C3CC3)no2)cn1`, the Percent Effect is -6.17%. In the case of `COC(=O)c1ccc(Cn2cccc(C(F)(F)F)c2=O)s1` it was 3.31%; in that of `Cc1cc(-n2cccn2)ccc1CN1C[C@@H](CN(C)C)[C@@H](CO)C1`, -2%. In the case of `Cc1nsc(N2CCCN(CC(=O)N(C)C3CC3)CC2)n1` it was 7.25%; in that of `CN(CCCOc1ccccc1Cl)C(=O)CN1CCCCCC1=O`, 9.36%; in that of `CN(Cc1csc(-c2cccs2)n1)Cc1cccnc1N`, 3.93%. In the case of `CC(C)c1nnc2n1CCN(Cc1ccc3c(c1)OCCO3)C2` it was 3.43%.
